In the library only some 2.7% were active in any assay of this set; here they are far more common.
ERb SRC1 inh: inhibitors of ERβ-SRC1 coactivator interaction, primary screen, biochemical, TR-FRET, ERβ LBD, SRC-1 peptide | TR-FRET ER-beta LBD / SRC1-Cy5 peptide binding; receptor agonist-loaded with 1 µM estradiol | inhibition, % at 25.6 µM | 86,000 compounds, 1.3% hits;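 active = compounds whose percent inhibition of the receptor-coactivator binding signal exceeds about 50% in the single-dose screen, limit read from the data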;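 note: 0% = receptor plus peptide wells without compound and 100% = peptide-only wells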
ERa SRC1 inh: ERα–SRC-1 coactivator interaction inhibitors, primary screen, biochemical, TR-FRET, ERα LBD, estradiol-bound; TR-FRET ER-alpha LBD / SRC-1 peptide; inhibition, % at 25.6 µM; 86,000 compounds, 1.7% hits; AID 629, 2007; in the data active = inhibition above about 50%;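 note: 0% = receptor plus peptide control and 100% = peptide only without receptor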
Target sequence (P03372 whole entry, looked up, the tested form may be a part): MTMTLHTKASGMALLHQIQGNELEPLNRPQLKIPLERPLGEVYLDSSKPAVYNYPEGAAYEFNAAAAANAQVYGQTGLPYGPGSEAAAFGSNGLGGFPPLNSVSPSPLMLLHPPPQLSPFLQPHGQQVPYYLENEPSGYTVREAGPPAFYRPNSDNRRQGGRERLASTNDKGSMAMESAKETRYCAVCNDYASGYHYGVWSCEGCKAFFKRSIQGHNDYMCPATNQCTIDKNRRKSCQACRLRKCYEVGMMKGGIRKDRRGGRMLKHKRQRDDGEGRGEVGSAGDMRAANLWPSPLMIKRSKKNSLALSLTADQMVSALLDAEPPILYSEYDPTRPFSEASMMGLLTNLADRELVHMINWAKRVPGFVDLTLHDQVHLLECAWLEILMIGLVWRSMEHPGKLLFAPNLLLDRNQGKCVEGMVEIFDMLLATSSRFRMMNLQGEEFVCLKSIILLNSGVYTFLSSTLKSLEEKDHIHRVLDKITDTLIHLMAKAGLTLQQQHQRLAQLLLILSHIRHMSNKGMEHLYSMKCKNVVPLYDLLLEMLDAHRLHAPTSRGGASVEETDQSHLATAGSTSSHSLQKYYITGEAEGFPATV
MRP-1 activ: H69AR viability gain despite doxorubicin, primary screen, MRP-1 activator project, H69AR cells, CellTiter-Glo; viability rescue; viability increase, % at 10 µM; 140,000 compounds, 0.61% hits; AID 799, 2007;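 active = viability gain under doxorubicin at or above a set limit, the compound median plus 3 SD, cut at about 4.7% in these data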;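 note: MRP-1 overexpressing cells given doxorubicin 25 µM after compound pretreatment; 18-22 h compound pretreatment then 72 h with doxorubicin before readout; 0% = doxorubicin-only wells and 100% = vehicle-treated cells without doxorubicin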
MRP resist rev: reversal of MRP1-mediated doxorubicin resistance, primary screen, H69AR cells, doxorubicin co-treatment; H69AR cells + 2 uM doxorubicin, CellTiter-Glo, 72 h; differential viability (reversal), % at 10 µM; 85,000 compounds, 0.04% hits; AID 602, 2007;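 active = viability drop by adding the cancer drug above about 55%, with treated viability meeting a 40% cutoff, limit read from the data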;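 note: viability without doxorubicin minus viability with 2 µM doxorubicin for each compound; larger differential means the compound sensitizes cells more to doxorubicin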
ERa SRC1 pot: enhancers of ERα–SRC-1 coactivator binding, primary screen, biochemical, TR-FRET, ERα LBD, low estradiol; Estrogen receptor (Homo sapiens), P03372; 86,000 compounds, 1.3% hits; TR-FRET ERalpha-LBD/SRC-Cy5 coactivator binding, 2 h; 100 = basal binding, no effect; coactivator binding (% of control), % at 25.6 µM; in the data active = activity above about 200%;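 note: binding measured in presence of low estradiol as agonist stimulus; 0% = peptide alone without receptor and 100% = receptor with peptide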
* hit, by the source's call; nt = no result given; [ ] = remark or other dose.

SMILES	ERb SRC1 inh	ERa SRC1 inh	MRP-1 activ	MRP resist rev	ERa SRC1 pot
c1ccc(-c2nc(N3CCN(c4ccccc4)CC3)nc(-n3ccnc3)n2)cc1	28.8	82.7*[fluorescence artefact?]	0.0	25.3	185.4
Cc1noc(C)c1COC(=O)CCCc1nc2ccccc2s1	0.7	3.0	-0.6	22.5	127.7
O=C(CSc1nc2ccccc2[nH]1)N1CCN(S(=O)(=O)c2ccc(Cl)cc2)CC1	-3.5	-1.9	0.6	6.1	96.8
Cc1ccc(-n2nnnc2SCC(=O)c2c(N)n(CC(C)C)c(=O)n(C)c2=O)cc1	-6.4	-7.6	-1.9	-5.5	242.1*
O=C(CCC1CCCCC1)NCc1ccccn1	nt	nt	-1.4	nt	nt
Cc1cnc(C(=O)OCC(=O)c2csc(N3CCCCC3)n2)cn1	57.1*	54.1*[fluorescence artefact?]	-1.6	-4.2	51.5
O=S(=O)(c1ccc2nc(SCc3cccc(Cl)c3)[nH]c2c1)N1CCOCC1	nt	nt	2.4	nt	nt
C/C(=N\NC(=O)c1cccc(S(=O)(=O)Nc2cccc(Cl)c2)c1)c1cccs1	nt	nt	5.6*	nt	nt
COC(=O)c1ccc(C(=O)OC)c(-n2c(=O)c3ccccc3c3ccccc3c2=O)c1	nt	nt	1.1	nt	nt
Cc1c(NS(=O)(=O)c2ccc(N(C)C3CCCCC3)c([N+](=O)[O-])c2)c(=O)n(-c2ccccc2)n1C	nt	nt	-3.0	nt	nt
O=C(COC(=O)CCC1CCCC1)Nc1ccccc1Sc1ccccc1	nt	nt	-0.6	nt	nt
S=C(NCc1ccccn1)Nc1ccccc1Cl	nt	nt	8.2*	nt	nt
CC(=O)Nc1nc(C=C(Cl)Cl)cs1	61.2*[fluorescence artefact?]	64.7*	-2.7	8.6	14.9
CSc1ccccc1NC(=O)c1cnccn1	43.3	56.5*[fluorescence artefact?]	-1.1	-1.8	63.8
Cc1ccc(C(=O)Oc2ccc(C(=O)COC(=O)C3CC(=O)N(Cc4ccco4)C3)cc2)cc1 (centres undefined)	6.8	23.5	-0.6	-16.0	274.1*[fluorescence artefact?]
CC1Cc2ccccc2N1C(=O)CSc1nnc(NC(=O)Cc2cccs2)s1 (centres undefined)	47.2	61.7*	-0.8	0.7	56.3
CCOC(=O)c1c(NC(=O)CSc2nnc(CNC(=O)c3ccco3)n2C)sc2c1CCC2	23.4	65.3*	-2.5	nt	75.8
CCn1c(C)c(C)c2cc(C(=O)Nc3cccc(Cl)c3)ccc21	nt	nt	6.5*	nt	nt
Cc1ccc(Nc2nnc(-c3ccc(N4CCOCC4)c([N+](=O)[O-])c3)c3ccccc23)cc1	nt	nt	5.2*	nt	nt
O=C(NNC(=O)c1cccnc1)Nc1cccc2ccccc12	nt	nt	5.7*	nt	nt
Cc1cc(CCCCCCCCc2cc(C)cc(=O)o2)oc(=O)c1	nt	nt	-0.6	nt	nt
CCOC(=O)c1cc[n+](CC(=O)c2ccc(F)cc2)cc1	nt	nt	0.9	nt	nt
Nc1ccc2nc(CCc3ccccc3)[nH]c2c1	nt	nt	-1.9	nt	nt
CCOc1ccc2nc(NS(=O)(=O)Cc3ccccc3)sc2c1	10.2	0.6	-2.2	-14.1	89.8
CC(=O)c1c(C)[nH]c(C(=O)COc2ccc(C#N)cc2)c1C	12.1	63.3*	-1.7	-1.8	41.9
SMILES	ERb SRC1 inh	ERa SRC1 inh	MRP-1 activ	MRP resist rev	ERa SRC1 pot
CC(C)(C)SCCNC(=O)Nc1ccccc1	nt	nt	-1.7	nt	nt
CCOc1ccc(C2=Nn3c(nnc3-c3ccccc3OC)SC2)cc1	nt	nt	-4.5	nt	nt
COc1cc(-c2nnc3sc(-c4ccccn4)nn23)cc(OC)c1OC	-0.5	-1.4	nt	0.9	110.4
Cc1ccc(S(=O)(=O)c2cc3c(=O)n4cccc(C)c4nc3n(CC3CCCO3)c2=N)cc1 (centres undefined)	3.4	-29.6	nt	0.6	290.3*
CC(/C=C1\SC(=O)N(CC(=O)Nc2cccc(O)c2)C1=O)=C\c1ccccc1	nt	nt	3.9	nt	nt
Oc1c(C=C2N=c3ccccc3=N2)sc(=S)n1-c1ccc(F)cc1	nt	nt	9.2*	nt	nt
NC(=O)C1(N2CCCCC2)CCN(C(=O)c2cccn3c(=O)c4cc(Cl)ccc4nc23)CC1	-0.7	5.1	5.6*	10.5	106.8
Cc1cc2cc(CNC(=O)c3ccc(C)c([N+](=O)[O-])c3)ccc2[nH]1	nt	nt	-0.6	nt	nt
NC(=O)C1CCN(c2nc(-c3ccccc3)nc3c2oc2ccccc23)CC1	36.5	21.9	-2.6	nt	343.6*[fluorescence artefact?]
O=C(CSc1nc2ccccc2n1Cc1ccccc1)N/N=C/c1ccco1	nt	nt	-1.8	nt	nt
N#CCSc1nnc2sc3ccccc3n12	9.1	87.0*[fluorescence artefact?]	-0.8	5.4	65.5
O=C(Nc1ccc(O)c(-c2nc3ccccc3s2)c1)c1cccs1	nt	nt	-2.1	nt	nt
CCOC(=O)c1c(NC(=O)CSC2=NN3CCCC(=O)N=C3S2)sc2c1CCCCC2	nt	nt	-2.5	nt	nt
COc1ccc(-n2c(C)cc(C(=O)CN3C(=O)NC4(CCCc5sccc54)C3=O)c2C)cc1 (centres undefined)	nt	nt	2.5	nt	nt
CCCOc1ccc(CSC2=NCCN2)cc1[N+](=O)[O-]	nt	nt	-1.2	nt	nt
CCC1SC2=NC(C)=C(C(=O)OCCOC)C(c3ccc(C(=O)OC)cc3)N2C1=O (centres undefined)	13.4	13.2	7.8*	18.6	96.5
O=C1CNC(=S)N1c1nc(-c2ccccc2)cs1	nt	nt	4.8*	nt	nt
c1ccc(-c2nc(N3CCCCCC3)nc(-n3ccnc3)n2)cc1	-1.2	-1.3	-5.5	-0.9	72.6
O=C(CSc1nc2cc(Cl)ccc2s1)NC(=O)NCc1ccco1	42.7	56.7*	-1.7	7.2	76.9
CCOc1ccc(OCC)c(NC(=O)c2[nH]c(C)c(C(C)=O)c2C)c1	37.8	54.1*[fluorescence artefact?]	-0.6	2.0	249.2*[fluorescence artefact?]
COc1ccc(C2=NO[C@@H]3[C@@H]4C[C@@H]([C@H]5C(=O)N(C)C(=O)[C@@H]45)[C@H]23)cc1	nt	nt	-2.3	nt	nt
Nc1c(C(=O)Nc2ccc(F)cc2)sc2nc(-c3ccco3)ccc12	64.4*	67.2*[fluorescence artefact?]	-1.7	-7.4	98.5
CCCn1c(=N)c(C#N)cc2c(=O)n3ccccc3nc21	nt	nt	-2.5	nt	nt
COc1ccc(CNC(=O)c2cc3c(=O)n4ccccc4nc3n(Cc3cccnc3)c2=N)cc1	41.8	78.2*[fluorescence artefact?]	-3.1	9.9	52.6
Cc1cc2ccccc2n1CCNC(=O)c1ccc(S(=O)(=O)N2CCOCC2)cc1	31.0	70.0*[fluorescence artefact?]	-4.1	-1.6	97.9
CCOc1cc(CNCc2ccncc2)cc(Br)c1OCc1ccc(F)cc1	nt	nt	-0.9	nt	nt
c1ccc(CNc2nc3ccccc3n3cnnc23)nc1	-9.8	-11.8	0.0	5.9	113.6
COc1cccc(OCC(=O)Nc2c(C(=O)Nc3ccc(OC)cc3OC)oc3ccccc23)c1	50.1*[fluorescence artefact?]	72.9*[fluorescence artefact?]	nt	-3.8	219.8*[fluorescence artefact?]
Cc1ccsc1C=Nc1ccc(O)cc1	75.7*[fluorescence artefact?]	34.5	1.7	-9.7	63.6
